Experimental data: PubChem BioAssay (NCATS)
Inconclusive results are not listed. The source made the active and inactive calls. Calls follow the shape of the dose curve; as a rule, active = well fitted curve in the direction sought with a large enough effect; inconclusive = small, poorly fitted or top-dose-only effect, or another doubt; inactive = no such curve, though single readings can be large; an effect the other way counts as inactive or inconclusive.

Assays:
[1] = tested on: Zika virus NS2B-NS3 protease; experiment: Primary screen GU AMC qHTS for Zika virus inhibitors (AID 1347154); conditions: Zika NS2B-NS3 unlinked protease, AMC fluorogenic substrate; series mostly up to 54.1 µM;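 also: 0% = no-inhibitor control and -100% = no-enzyme control; nearly all actives have a fitted effect of over 70% in size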
Outline: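 Unlinked Zika NS2B hydrophilic domain–NS3 protease complex at 25 nM in 10 mM Tris-HCl pH 8.0, 0.01% Tween 20, with an AMC peptide substrate. Fluorescence change (340/450 nm) over 15 min at room temperature, normalized to controls, fitted to 4-parameter Hill.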

[2] = molecular target: Protein phosphatase 1D (Homo sapiens) (UniProt O15297); experiment: Rhodamine-PBP qHTS Assay for Modulators of WT P53-Induced Phosphatase 1 (WIP1) (AID 1347425); conditions: recombinant WIP1, Rhodamine-PBP phosphate fluorescence, real-time; series mostly up to 57.5 µM; also: % of control where 0% means no effect
Protein phosphatase 1D (Homo sapiens), sequence (O15297 whole entry, looked up): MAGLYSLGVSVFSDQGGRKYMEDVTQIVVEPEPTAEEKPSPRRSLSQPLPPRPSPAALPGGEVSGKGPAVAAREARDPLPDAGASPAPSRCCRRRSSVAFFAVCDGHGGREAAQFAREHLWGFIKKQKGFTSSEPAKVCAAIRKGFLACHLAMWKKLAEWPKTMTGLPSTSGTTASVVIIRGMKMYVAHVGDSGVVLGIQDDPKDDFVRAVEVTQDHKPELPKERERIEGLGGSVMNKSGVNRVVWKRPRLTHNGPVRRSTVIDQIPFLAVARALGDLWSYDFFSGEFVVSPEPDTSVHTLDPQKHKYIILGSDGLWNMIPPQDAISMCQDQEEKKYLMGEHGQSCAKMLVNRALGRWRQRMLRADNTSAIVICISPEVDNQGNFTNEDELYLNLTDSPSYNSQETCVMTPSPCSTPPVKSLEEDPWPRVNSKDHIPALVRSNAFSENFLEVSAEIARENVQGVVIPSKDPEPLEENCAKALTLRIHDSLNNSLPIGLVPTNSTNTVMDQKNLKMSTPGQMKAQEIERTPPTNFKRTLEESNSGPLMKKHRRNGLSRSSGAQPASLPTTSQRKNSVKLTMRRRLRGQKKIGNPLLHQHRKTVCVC
Outline: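 Read-out: Rhodamine-PBP fluorescence (ex 525/em 598 nm) for released Pi, read each minute for 11 min after adding 10 uM VEPPL-pS-QETFS; signal taken as f1 minus pre-substrate f0. Enzyme 5 nM WIP1 with 1 hr room-temperature compound preincubation.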

[3] = tested on: Zika virus NS2B-NS3 protease (unlinked complex); experiment: Primary screen GU Rhodamine qHTS for Zika virus inhibitors: Unlinked NS2B-NS3 protease assay (AID 1347159); conditions: Recombinant ZIKV NS2B-NS3 protease, Rhodamine110 substrate fluorescence; series mostly up to 107 µM; also: % is scaled to controls: 0 for no effect and ±100 for the full control effect; nearly all actives have a fitted effect of over 60% in size
Outline: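 Noncovalent NS2B hydrophilic domain–NS3 protease domain complex (25 nM) preincubated 15 min at room temperature with compounds (up to 114 microM) in 10 mM Tris-HCl pH 8.0, 0.01% Tween 20; 1.5 microM Rhodamine110 substrate added, fluorescence change over 15 min fitted to Hill equation.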

[4] = tested on: Zika virus NS2B-NS3 protease (linked construct); experiment: Primary screen NINDS Rhodamine qHTS for Zika virus inhibitors (AID 1347160); conditions: purified NS2B-NS3 protease, Rhodamine110 substrate fluorescence; series mostly up to 57.1 µM; also: nearly all actives have a fitted effect of over 55% in size; as to activity change, negative = inhibition: % is scaled to controls: 0 for no effect and ±100 for the full control effect
Outline: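 Purified linked NS2B-NS3 protease (NS2B hydrophilic domain joined to NS3 protease by flexible linker), 25 nM in 10 mM Tris-HCl pH 8.0, 0.01% Tween 20. Compounds titrated, 15 min preincubation at room temperature; 1.5 microM Rhodamine110 substrate, FITC fluorescence change over 15 min.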

[5] = molecular target: Lysine-specific demethylase 5B (Homo sapiens) (UniProt Q9UGL1); experiment: Optimization screen for KDM5B Histone Demethylases FDH coupled qHTS against the LOPAC library (AID 1347166); conditions: KDM5B demethylation, FDH-coupled NADH fluorescence (FDH is formaldehyde dehydrogenase); series mostly up to 57.5 µM; also: 0% is about no effect
Lysine-specific demethylase 5B (Homo sapiens), sequence (Q9UGL1 whole entry, looked up): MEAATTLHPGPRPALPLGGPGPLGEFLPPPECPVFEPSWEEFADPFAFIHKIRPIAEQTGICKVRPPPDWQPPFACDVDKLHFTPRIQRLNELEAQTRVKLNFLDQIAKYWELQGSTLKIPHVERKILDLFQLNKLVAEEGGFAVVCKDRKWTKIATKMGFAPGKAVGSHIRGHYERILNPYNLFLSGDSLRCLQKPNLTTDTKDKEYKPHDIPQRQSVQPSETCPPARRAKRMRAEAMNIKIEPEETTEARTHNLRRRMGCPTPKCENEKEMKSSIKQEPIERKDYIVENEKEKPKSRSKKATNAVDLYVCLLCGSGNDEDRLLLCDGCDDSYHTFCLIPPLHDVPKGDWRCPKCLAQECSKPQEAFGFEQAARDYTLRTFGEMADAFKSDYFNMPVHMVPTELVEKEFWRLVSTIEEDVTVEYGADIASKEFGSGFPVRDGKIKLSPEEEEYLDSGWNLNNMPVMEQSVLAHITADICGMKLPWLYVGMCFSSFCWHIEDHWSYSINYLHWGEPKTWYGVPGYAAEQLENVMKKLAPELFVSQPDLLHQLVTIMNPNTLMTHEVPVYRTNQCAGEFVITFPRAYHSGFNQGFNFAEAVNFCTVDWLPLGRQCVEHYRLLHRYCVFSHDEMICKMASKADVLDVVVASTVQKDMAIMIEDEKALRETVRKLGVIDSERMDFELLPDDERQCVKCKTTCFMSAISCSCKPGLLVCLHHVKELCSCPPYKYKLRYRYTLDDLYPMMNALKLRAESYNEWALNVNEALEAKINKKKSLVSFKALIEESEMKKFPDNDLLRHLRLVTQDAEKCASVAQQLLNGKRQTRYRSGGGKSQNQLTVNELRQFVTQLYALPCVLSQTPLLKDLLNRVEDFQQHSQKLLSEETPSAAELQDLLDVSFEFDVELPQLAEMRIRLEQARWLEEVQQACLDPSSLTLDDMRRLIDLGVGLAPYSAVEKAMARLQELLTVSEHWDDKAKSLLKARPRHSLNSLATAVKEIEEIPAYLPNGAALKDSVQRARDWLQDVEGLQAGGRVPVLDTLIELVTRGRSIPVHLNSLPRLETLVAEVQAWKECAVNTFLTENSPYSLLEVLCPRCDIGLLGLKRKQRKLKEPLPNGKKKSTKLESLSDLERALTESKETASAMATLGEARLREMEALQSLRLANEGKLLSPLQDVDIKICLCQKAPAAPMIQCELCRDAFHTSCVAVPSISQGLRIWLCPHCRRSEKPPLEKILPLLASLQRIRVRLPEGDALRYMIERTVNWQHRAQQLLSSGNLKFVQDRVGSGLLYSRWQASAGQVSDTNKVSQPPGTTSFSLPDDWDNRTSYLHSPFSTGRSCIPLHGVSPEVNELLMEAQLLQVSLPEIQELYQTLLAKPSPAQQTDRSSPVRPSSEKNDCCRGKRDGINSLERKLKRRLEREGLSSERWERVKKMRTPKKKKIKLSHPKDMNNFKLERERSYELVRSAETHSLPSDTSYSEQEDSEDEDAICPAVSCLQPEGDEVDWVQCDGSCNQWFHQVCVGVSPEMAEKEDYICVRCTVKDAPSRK
Outline: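 KDM5BDeltaAP (200nM final) preincubated 10 min with compound, then 12.5uM H3K4Me3, 25uM a-ketoglutarate, ascorbate, Fe(II), NAD+ and FDH added; 50mM HEPES pH 7.5, 0.01% Tween-20. NADH fluorescence (340/450 nm) change over 30 min, room temperature.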

[6] = qHTS to identify inhibitors of the type 1 interferon - major histocompatibility complex class I in skeletal muscle: primary screen against the NCATS LOPAC collection (AID 1347405); conditions: iHSKM muscle cells, IFN-b-induced MHC-I HiBiT luminescence, 24 h; series mostly up to 45.9 µM;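 also: lytic HiBiT luminescence reporting HLA-B protein level; % is scaled to controls: 0 for no effect and ±100 for the full control effect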
Outline: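 Immortalized human C25cl48 myoblasts with HiBiT knocked into endogenous HLA-B*08:01 were stimulated with 4.0 ng/ml IFN-beta and given compounds in a 7-point, 1:4.3 titration from 46 uM final; after 24 hrs, lytic HiBiT luminescence was read.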

[7] = qHTS for inhibitors of adenylyl cyclases using a fission yeast platform: a pilot screen against the NCATS LOPAC library (AID 1347410);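 also: plate controls were DMSO vehicle for no effect and DPI positive control for full effect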; conditions: S. pombe CHP2027, fbp1-GFP fluorescence, 18 h, yeast expressing mammalian AC9 and human GNAS; series mostly up to 57.5 µM
Outline: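 Read-out: fbp1-GFP fluorescence by laser scanning cytometry (488 nm laser), a gain of signal when AC/cAMP-PKA signalling is inhibited. Strain CHP2027 expressing AC9, GNAS and PDE4D2; compounds at up to 57 µM; 18 h, 30C.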

[8] = Validation qHTS assay for inhibitors of Activation Induced Cytidine Deaminase (AID): UDG Counterscreen signal (AID 1347427); conditions: biochemical UDG counterscreen, fluorescence signal; series mostly up to 115 µM; also: 0% is about no effect
Outline: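 Counterscreen read of UDG activity (2 U/mL, 4/3x) in the FRET deamination format with AID (1 uM, 4/3x), DJC20/DJC23 substrates (250 nM, 4x), 4 h at room temperature. NaOH stop, fluorescence at 560 ex/665 em.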

[9] = molecular target: Protein phosphatase 1D (Homo sapiens) (UniProt O15297); experiment: RapidFire Mass Spectrometry qHTS Assay for Modulators of WT P53-Induced Phosphatase 1 (WIP1) (AID 1347424); conditions: WIP1 dephosphorylation of phosphopeptide, RapidFire MS; series mostly up to 63 µM;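 also: amount of dephosphorylated VEPPL-S-QETFS peptide product formed by WIP1; plate controls were DMSO wells for no effect and GSK830371 inhibitor control at 10 µM for full effect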
Outline: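 10 nM WIP1 preincubated with compounds 1 hr at room temperature in pH 7.5 Tris buffer with 30 mM MgCl2, 1 mM TCEP; 2 uM VEPPL-pS-QETFS phosphopeptide for 5 min, formic acid quench; dephosphorylated product quantified by RapidFire MS against labelled standard.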

C/C(=C1\CCOC(=O)S1)N(C=O)Cc1cnc(C)nc1N
inactive: Potency [1] | outcome [2]

CC(C)(C)c1ccc(O)c(O)c1
inactive: Potency [1] | outcome [2]

N[C@@H](Cn1ccc(=O)c(O)c1)C(=O)O
inactive: activity change, negative = inhibition [3] 13% [at 11.5 µM] | outcome [4] inactive [at 4.91 µM] | outcome [5] | Potency [6] | outcome [7] | outcome [8]

C[C@H]1C[C@@H]2[C@H]([C@@H](O)C[C@@]3(C)[C@H]2CC[C@]3(O)C(=O)CO)[C@@]2(C)C=CC(=O)C=C12
inactive: Potency [1] | Potency [9] | outcome [2]

CN1C(=O)c2ccccc2C1=O
inactive: Potency [1] | Potency [9] | outcome [2]

Cc1ccc(C(=O)Oc2ccc(C(O)CNC(C)(C)C)cc2OC(=O)c2ccc(C)cc2)cc1 (stereo unspecified)
inactive: Potency [1] | Potency [9] | outcome [2]

CC(C)(C)C(=O)OCOC(=O)C1N2C(=O)CC2S(=O)(=O)C1(C)C (stereo unspecified)
inactive: Potency [1] | Potency [9] | outcome [2]

Clc1ccc2c(c1)N=C(N1CCNCC1)c1ccccc1N2
inactive: Potency [3] | outcome [4] | outcome [5] | Potency [6] | outcome [7] | outcome [8]

O=C1Nc2ccccc2C1(c1ccc(O)cc1)c1ccc(O)cc1
inactive: Potency [1] | Potency [9] | outcome [2]

CN=C(N)NC(=O)Nc1c(C)cccc1C
inactive: Potency [1] | Potency [9] | outcome [2]

CCOC(=O)Oc1ccc(CCNC(=O)[C@H](CCSC)NC(C)=O)cc1OC(=O)OCC
inactive: Potency [1] | Potency [9] | outcome [2]

CCCCCCCCCCCCCC[N+](C)(C)C
inactive: Potency [1] | Potency [9] | outcome [2]

Oc1ccccc1
inactive: Potency [1] | Potency [9] | outcome [2]

CCN(CC)CC(=O)OCC(=O)[C@@]1(O)CC[C@H]2[C@@H]3CCC4=CC(=O)CC[C@]4(C)[C@H]3[C@@H](O)C[C@@]21C
inactive: Potency [1] | Potency [9] | outcome [2]
